The record followed here is publication PMC7862700, “An all-to-all approach to the identification of sequence-specific readers for epigenetic DNA modifications on cytosine”.

Holding throughout (assay): DAPPL (digital affinity profiling via proximity ligation, sequencing); 10 mM Tris-HCl pH 7.5, 50 mM NaCl, 1 mM DTT, 4% glycerol, room temperature, 30 min; GST-TFs on glutathione beads, 16-mer random dsDNA library, 0.1% formaldehyde crosslink after washing; high values mean tight binding
One assay deals with T1, FEV (Homo sapiens, UniProt Q99581 1-238).
T1 sequence: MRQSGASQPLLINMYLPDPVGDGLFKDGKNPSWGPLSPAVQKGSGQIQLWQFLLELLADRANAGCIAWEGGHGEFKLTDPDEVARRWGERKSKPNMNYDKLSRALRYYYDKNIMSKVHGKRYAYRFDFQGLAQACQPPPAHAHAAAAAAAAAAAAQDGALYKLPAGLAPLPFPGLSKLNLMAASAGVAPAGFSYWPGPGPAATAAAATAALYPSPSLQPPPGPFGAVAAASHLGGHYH
The following applies: protein: recombinant; tags: N-terminal GST; dsDNA, one strand shown. An outline of the steps: (§1)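 Binding signal is given per hexamer as its read frequency for a factor divided by its frequency in the tag-only sample. GST-fused human transcription factors were expressed in yeast, captured on glutathione beads, barcoded with DNA and pooled with that sample, then incubated with 200 nmole of a 16-mer random double-stranded DNA library in Tris/NaCl/DTT/glycerol buffer for 30 min at room temperature. The pools were then washed, crosslinked, proximity-ligated, amplified by PCR and sequenced on an Illumina NextSeq500.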

Another assay has as its target ETV5 (Homo sapiens, UniProt P41161 1-510). As to conditions: protein: recombinant; tags: N-terminal GST; dsDNA, one strand shown. An outline of the steps: as §1
The next assay deals with HSF1 (Homo sapiens, UniProt Q00613 1-529). As to conditions: protein: recombinant; tags: N-terminal GST; chain copies: 3; dsDNA, one strand shown. An outline of the steps:
as §1

A further assay has as its target T2, SPIC (Homo sapiens, UniProt Q8N5J4 1-248).
T2 sequence: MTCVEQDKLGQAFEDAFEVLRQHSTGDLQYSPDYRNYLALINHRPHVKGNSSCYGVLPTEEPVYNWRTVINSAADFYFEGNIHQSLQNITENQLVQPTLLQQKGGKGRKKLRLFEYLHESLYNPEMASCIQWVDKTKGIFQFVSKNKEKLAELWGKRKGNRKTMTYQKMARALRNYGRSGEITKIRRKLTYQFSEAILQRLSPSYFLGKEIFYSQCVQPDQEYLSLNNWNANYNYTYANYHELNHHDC
As to conditions: protein: recombinant; tags: N-terminal GST; dsDNA, one strand shown. An outline of the steps:
as §1

Another assay concerns the target ELF4 (Homo sapiens, UniProt Q99607 1-663). As to conditions: protein: recombinant; tags: N-terminal GST; dsDNA, one strand shown. The method, boiled down: as §1
The target in the next assay is T3, ELK4 (Homo sapiens, UniProt P28324-2 1-405).
T3 sequence: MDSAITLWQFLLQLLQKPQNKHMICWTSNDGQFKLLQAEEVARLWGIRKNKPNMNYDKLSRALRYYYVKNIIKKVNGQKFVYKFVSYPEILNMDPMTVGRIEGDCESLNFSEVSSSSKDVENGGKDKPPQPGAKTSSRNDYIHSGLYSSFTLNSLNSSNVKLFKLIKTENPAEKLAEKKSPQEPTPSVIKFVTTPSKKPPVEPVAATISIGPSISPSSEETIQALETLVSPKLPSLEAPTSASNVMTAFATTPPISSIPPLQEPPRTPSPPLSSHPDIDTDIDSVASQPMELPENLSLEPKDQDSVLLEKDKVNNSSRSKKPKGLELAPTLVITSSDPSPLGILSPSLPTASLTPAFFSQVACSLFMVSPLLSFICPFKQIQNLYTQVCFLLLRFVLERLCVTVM
As to conditions: protein: recombinant; tags: N-terminal GST; dsDNA, one strand shown. An outline of the steps: as §1

The target in a further assay is T4, ETV2 (Homo sapiens, UniProt O00321 1-342).
T4 sequence: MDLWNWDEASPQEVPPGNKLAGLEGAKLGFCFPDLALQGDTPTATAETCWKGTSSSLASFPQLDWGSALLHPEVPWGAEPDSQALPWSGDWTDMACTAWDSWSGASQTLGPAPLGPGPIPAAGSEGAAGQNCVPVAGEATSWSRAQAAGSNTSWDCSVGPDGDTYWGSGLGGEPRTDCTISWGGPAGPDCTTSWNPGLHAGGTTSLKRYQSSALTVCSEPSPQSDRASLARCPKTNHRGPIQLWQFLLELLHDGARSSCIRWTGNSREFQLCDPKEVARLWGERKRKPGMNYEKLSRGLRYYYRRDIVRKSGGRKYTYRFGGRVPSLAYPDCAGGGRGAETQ
The following applies: protein: recombinant; tags: N-terminal GST; dsDNA, one strand shown. The method, boiled down:
as §1

For a further assay, the target named is T5, ELF3 (Homo sapiens, UniProt P78545 1-371).
T5 sequence: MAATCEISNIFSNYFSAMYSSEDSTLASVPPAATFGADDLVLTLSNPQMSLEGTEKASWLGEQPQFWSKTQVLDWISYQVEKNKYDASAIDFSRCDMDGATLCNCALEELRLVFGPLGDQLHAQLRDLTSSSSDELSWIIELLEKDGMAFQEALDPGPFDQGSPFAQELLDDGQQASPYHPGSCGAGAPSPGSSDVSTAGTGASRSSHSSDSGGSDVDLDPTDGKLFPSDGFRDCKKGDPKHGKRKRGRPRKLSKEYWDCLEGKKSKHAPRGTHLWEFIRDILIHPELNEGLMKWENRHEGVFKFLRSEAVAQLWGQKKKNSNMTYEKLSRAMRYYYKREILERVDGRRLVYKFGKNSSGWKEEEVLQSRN
As to conditions: protein: recombinant; tags: N-terminal GST; dsDNA, one strand shown. The method, boiled down:
as §1

In the next assay the target is CRX (Homo sapiens, UniProt O43186 1-299). The following applies: protein: recombinant; tags: N-terminal GST; dsDNA, one strand shown. An outline of the steps: as §1
Sequence of CRX (O43186 whole entry): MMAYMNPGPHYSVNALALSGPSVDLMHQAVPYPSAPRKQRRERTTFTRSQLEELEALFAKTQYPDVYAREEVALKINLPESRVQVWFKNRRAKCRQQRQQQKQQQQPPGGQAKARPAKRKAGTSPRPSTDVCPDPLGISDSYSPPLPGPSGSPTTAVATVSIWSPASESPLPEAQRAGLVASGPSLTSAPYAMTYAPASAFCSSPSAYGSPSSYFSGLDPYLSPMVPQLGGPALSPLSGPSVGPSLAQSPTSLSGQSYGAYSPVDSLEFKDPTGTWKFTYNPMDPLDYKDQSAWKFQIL
The target of the next assay is ETV1 (Homo sapiens, UniProt P50549 1-477). As to conditions: protein: recombinant; tags: N-terminal GST; dsDNA, one strand shown. An outline of the steps: as §1
Sequence of ETV1 (P50549 whole entry): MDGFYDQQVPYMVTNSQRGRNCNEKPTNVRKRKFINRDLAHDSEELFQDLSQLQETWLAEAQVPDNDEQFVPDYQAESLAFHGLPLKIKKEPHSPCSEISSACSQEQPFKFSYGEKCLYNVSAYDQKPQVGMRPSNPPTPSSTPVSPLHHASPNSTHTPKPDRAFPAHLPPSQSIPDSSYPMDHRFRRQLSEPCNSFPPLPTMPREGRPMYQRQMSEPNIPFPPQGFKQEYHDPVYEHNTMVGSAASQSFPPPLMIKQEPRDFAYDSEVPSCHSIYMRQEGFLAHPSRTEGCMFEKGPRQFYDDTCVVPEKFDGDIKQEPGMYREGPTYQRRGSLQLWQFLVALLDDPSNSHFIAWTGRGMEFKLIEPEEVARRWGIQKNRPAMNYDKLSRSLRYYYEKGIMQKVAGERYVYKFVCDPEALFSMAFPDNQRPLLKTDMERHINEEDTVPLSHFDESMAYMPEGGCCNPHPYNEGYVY
The target of the next assay is T6, ERF (Homo sapiens, UniProt P50548 1-548).
T6 sequence: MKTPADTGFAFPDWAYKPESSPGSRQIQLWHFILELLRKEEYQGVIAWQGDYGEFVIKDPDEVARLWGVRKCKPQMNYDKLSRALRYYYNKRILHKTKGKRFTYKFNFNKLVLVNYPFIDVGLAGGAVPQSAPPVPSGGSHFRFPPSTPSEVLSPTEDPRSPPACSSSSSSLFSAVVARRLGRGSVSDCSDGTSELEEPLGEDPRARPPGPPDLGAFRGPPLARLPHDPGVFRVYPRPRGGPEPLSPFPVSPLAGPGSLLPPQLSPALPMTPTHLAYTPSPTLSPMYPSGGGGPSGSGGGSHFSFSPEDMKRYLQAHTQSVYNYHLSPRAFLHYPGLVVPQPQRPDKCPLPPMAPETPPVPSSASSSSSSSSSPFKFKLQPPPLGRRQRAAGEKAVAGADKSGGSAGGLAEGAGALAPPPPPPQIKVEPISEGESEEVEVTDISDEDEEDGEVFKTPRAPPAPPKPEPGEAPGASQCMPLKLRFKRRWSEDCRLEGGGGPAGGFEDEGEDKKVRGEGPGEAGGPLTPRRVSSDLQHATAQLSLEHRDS
As to conditions: protein: recombinant; tags: N-terminal GST; dsDNA, one strand shown. An outline of the steps:
as §1

Another assay deals with T7, ETV3L (Homo sapiens, UniProt Q6ZN32 1-361).
T7 sequence: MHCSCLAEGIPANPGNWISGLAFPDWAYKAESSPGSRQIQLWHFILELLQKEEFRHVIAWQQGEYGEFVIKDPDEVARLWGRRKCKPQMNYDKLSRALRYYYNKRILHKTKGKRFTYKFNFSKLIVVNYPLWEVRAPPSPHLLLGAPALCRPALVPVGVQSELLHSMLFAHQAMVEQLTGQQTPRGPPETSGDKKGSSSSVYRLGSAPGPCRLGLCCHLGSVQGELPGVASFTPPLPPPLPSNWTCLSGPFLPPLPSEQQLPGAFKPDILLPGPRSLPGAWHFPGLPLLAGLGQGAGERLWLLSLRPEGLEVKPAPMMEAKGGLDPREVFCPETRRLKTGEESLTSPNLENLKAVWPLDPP
The following applies: protein: recombinant; tags: N-terminal GST; dsDNA, one strand shown. The method, boiled down:
as §1

The target in a further assay is T8, ETS2 (Homo sapiens, UniProt P15036 1-469).
T8 sequence: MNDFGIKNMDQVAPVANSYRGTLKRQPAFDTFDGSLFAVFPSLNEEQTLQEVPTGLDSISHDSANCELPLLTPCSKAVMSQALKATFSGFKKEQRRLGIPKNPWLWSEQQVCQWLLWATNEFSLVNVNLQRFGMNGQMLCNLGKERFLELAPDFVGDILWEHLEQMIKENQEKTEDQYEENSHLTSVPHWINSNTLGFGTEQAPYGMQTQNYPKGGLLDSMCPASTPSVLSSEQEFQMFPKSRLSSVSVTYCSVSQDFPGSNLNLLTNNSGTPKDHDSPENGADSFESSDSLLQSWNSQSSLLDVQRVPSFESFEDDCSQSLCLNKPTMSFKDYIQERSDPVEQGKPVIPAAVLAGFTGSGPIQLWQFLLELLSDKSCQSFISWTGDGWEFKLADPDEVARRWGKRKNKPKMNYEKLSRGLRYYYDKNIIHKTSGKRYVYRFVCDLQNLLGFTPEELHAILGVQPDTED
The following applies: protein: recombinant; tags: N-terminal GST; dsDNA, one strand shown. The method, boiled down:
as §1

In the next assay the target is T9, SPDEF (Homo sapiens, UniProt O95238 1-335).
T9 sequence: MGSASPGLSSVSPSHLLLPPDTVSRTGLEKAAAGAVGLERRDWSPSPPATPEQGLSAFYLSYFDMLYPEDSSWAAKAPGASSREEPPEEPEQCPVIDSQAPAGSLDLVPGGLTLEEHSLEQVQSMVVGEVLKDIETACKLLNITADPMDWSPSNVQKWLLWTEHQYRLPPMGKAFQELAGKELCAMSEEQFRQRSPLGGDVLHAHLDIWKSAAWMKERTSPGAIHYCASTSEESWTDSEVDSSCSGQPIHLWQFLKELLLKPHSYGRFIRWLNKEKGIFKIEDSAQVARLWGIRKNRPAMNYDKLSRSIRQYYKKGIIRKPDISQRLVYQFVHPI
As to conditions: protein: recombinant; tags: N-terminal GST; dsDNA, one strand shown. An outline of the steps:
as §1

The target of another assay is T10, ETV7 (Homo sapiens, UniProt Q9Y603 1-341).
T10 sequence: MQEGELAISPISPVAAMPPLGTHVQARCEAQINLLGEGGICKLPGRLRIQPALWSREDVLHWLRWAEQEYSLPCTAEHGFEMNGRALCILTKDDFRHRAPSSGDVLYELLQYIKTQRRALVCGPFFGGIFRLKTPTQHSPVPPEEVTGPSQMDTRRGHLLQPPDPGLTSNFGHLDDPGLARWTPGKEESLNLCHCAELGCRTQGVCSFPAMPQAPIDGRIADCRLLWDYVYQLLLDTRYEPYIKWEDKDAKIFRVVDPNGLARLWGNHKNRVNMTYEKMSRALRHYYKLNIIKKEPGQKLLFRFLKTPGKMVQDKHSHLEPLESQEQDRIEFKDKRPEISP
The following applies: protein: recombinant; tags: N-terminal GST; dsDNA, one strand shown. The method, boiled down: as §1

Another assay deals with T11, ELF5 (Homo sapiens, UniProt Q9UKW6-2 1-255).
T11 sequence: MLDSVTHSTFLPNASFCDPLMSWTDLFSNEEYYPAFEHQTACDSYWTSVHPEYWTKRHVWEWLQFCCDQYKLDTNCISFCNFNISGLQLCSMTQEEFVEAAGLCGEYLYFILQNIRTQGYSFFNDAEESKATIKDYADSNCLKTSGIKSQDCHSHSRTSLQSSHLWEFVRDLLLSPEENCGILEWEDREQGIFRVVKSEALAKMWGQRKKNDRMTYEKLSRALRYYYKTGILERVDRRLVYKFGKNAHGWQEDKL
The following applies: protein: recombinant; tags: N-terminal GST; dsDNA, one strand shown. The method, boiled down:
as §1

The target in the next assay is T12, ETV3 (Homo sapiens, UniProt P41162-2 1-143).
T12 sequence: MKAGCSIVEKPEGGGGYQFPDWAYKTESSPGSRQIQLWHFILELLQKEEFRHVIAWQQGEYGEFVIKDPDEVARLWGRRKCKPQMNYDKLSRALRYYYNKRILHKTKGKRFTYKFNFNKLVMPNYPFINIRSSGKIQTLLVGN
The following applies: protein: recombinant; tags: N-terminal GST; dsDNA, one strand shown. An outline of the steps: as §1

Another assay has as its target ETV6 (Homo sapiens, UniProt P41212 1-452). As to conditions: protein: recombinant; tags: N-terminal GST; dsDNA, one strand shown. The method, boiled down:
as §1

Sequence of ETV5 (P41161 whole entry): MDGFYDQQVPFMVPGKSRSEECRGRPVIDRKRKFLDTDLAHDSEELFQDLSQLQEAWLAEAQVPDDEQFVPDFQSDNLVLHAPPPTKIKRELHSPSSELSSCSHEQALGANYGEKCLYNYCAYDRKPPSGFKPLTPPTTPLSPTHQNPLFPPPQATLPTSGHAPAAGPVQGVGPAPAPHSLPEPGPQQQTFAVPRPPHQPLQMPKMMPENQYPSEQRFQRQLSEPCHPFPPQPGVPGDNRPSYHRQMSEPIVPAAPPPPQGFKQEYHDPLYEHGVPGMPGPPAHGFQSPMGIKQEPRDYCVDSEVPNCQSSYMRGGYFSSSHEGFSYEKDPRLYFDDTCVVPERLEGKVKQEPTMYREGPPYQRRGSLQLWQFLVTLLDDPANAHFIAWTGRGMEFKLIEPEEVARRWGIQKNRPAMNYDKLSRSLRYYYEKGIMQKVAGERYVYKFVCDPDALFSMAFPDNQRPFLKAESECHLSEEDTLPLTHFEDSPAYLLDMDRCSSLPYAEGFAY
Sequence of HSF1 (Q00613 whole entry): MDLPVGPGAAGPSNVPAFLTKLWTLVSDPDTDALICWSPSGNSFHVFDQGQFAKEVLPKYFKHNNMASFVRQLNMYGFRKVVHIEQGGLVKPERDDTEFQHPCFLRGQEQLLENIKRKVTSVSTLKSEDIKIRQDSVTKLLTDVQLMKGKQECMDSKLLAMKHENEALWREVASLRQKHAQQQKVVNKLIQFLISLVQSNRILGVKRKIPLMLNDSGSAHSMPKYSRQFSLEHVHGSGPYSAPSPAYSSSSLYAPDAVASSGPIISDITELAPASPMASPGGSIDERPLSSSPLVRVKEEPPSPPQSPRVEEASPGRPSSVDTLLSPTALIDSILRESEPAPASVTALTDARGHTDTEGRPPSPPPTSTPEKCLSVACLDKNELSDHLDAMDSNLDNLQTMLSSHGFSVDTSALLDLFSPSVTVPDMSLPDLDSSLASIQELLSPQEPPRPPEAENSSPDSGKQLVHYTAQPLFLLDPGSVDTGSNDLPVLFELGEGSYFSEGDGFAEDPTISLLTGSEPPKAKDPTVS
Sequence of ELF4 (Q99607 whole entry): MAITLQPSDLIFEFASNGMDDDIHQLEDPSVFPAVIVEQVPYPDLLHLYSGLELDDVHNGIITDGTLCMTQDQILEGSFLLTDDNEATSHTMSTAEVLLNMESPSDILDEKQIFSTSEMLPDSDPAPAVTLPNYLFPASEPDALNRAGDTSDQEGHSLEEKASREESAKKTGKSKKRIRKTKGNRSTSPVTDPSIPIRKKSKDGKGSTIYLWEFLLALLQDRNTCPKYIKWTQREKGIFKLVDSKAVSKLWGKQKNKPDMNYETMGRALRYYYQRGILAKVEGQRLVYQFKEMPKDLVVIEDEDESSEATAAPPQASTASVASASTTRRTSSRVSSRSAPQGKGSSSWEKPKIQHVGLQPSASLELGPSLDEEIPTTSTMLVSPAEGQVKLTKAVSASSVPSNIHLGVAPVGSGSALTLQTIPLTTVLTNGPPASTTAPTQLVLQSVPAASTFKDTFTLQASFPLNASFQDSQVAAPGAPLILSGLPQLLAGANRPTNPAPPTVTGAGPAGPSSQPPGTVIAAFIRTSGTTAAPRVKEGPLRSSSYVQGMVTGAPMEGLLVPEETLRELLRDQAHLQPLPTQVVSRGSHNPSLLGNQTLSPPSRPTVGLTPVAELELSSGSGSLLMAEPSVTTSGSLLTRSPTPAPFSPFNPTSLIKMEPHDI
Sequence of ETV6 (P41212 whole entry): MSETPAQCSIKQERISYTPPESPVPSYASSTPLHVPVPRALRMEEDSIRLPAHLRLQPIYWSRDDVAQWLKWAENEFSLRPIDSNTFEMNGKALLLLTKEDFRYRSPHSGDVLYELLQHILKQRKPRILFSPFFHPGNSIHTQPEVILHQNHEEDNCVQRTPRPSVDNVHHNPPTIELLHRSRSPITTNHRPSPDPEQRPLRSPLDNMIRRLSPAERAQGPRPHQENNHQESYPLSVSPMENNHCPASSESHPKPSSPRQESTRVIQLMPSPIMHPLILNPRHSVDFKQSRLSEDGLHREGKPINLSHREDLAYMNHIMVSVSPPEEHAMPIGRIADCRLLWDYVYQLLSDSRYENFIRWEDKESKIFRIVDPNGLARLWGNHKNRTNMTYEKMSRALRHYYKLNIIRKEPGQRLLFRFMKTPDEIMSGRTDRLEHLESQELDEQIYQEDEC

As for CCCATT, the binding signal was 1.28 fold enrichment (6-mer frequency, TF over GST control) in the assay with FEV; 1.38 fold enrichment (6-mer frequency, TF over GST control) in the assay with ETV5; 1.15 fold enrichment (6-mer frequency, TF over GST control) with HSF1; 1.43 fold enrichment (6-mer frequency, TF over GST control) with SPIC; 1.23 fold enrichment (6-mer frequency, TF over GST control) with ELF4; 1.26 fold enrichment (6-mer frequency, TF over GST control) in the assay with ELK4. The binding signal with ETV2 is 1.56 fold enrichment (6-mer frequency, TF over GST control); with ELF3, 1.22 fold enrichment (6-mer frequency, TF over GST control); with CRX, 1.19 fold enrichment (6-mer frequency, TF over GST control); with ETV1, 1.25 fold enrichment (6-mer frequency, TF over GST control); in the assay with ERF, 1.32 fold enrichment (6-mer frequency, TF over GST control); in the assay with ETV3L, 1.3 fold enrichment (6-mer frequency, TF over GST control). Moreover, the binding signal with ETS2 is 1.43 fold enrichment (6-mer frequency, TF over GST control); with SPDEF, 1.19 fold enrichment (6-mer frequency, TF over GST control); with ETV7 it was 1.38 fold enrichment (6-mer frequency, TF over GST control); with ELF5, 1.4 fold enrichment (6-mer frequency, TF over GST control); with ETV3, 1.24 fold enrichment (6-mer frequency, TF over GST control); with ETV6, 1.29 fold enrichment (6-mer frequency, TF over GST control).
